# Screening data as filed in PubChem.
# T cruzi growth-1: T. cruzi intracellular proliferation inhibitors, primary screen, cell-based, beta-gal Tulahuen parasites, NIH3T3 host, luminescence | T. cruzi beta-gal in NIH3T3, GalScreen luminescence, 90 h | inhibition, % at 8.34 µM | actives 5.9% (n = 77,000) | AID 624255, 2012;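 active means mean inhibition above about 93%, with at least 55% of replicates each passing it, limit read from the data, passing the limit was not always enough; inconclusive means only one of those two conditions holds; inactive means neither condition holds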
# C diff growth: C. difficile growth inhibitors, primary screen, HTS; Clostridium difficile clinical isolate growth, OD600, 24 h; stronger effect = lower value; growth activity, negative = inhibition, % at 16 µg/mL (by protocol); actives 0.25% (n = 86,000); AID 1259249, 2017;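 active means mean growth activity at or below -80% and every replicate also at or below -80%; inconclusive means mean at or below -80% but some replicate above -80%; inactive means mean growth activity above -80%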;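 further: 0% = DMSO wells and -100% = levofloxacin 16 µg/mL wells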
# T cruzi growth-2: T. cruzi intracellular proliferation inhibitors, confirmation, cell-based, NIH3T3 host, beta-gal parasite, luminescence, cherry-pick; inhibition, % at 8.35 µM; shares compounds with T cruzi growth-1; actives 72% (n = 5,600); T. cruzi beta-gal in NIH3T3, GalScreen luminescence, 90 h;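 active means mean replicate inhibition above about 95% and at least 55% of replicates individually reaching it, limit read from the data; inconclusive means only one of the two criteria is met; inactive means neither criterion is met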
# T cruzi growth-3: inhibitors of intracellular T. cruzi replication, confirmation, NIH3T3 host cells, beta-gal parasites, cherry-pick, set 2; AID 651740, 2012; actives 21% (n = 5,600); shares compounds with T cruzi growth-1; inhibition, % at 2.09 µM; T. cruzi beta-gal in NIH3T3, GalScreen luminescence, 90 h;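 active means mean inhibition above about 95%, with at least 55% of replicates also reaching it, limit read from the data; inconclusive means meets just one of the two conditions; inactive means meets neither condition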;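 further: plate controls were neutral control median for no effect and positive control median for full effect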
# NIH3T3 tox: cytotoxicity in mouse NIH/3T3 fibroblasts, confirmation, cytotoxicity control for T. cruzi proliferation inhibitor project, cell-based, cherry-pick, single point. actives 14% (n = 5,600). shares compounds with T cruzi growth-1. cytotoxicity (signal decrease), % at 8.35 µM. NIH/3T3 viability, CellTiter-Glo ATP luminescence, 90 h;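 active means mean signal decrease across replicates above about 35% based on untreated-well scatter, with enough replicates individually passing, limit read from the data; inconclusive means no rule stated though some were filed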;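 further: 0% = median of neutral control wells and 100% = median of positive control wells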
# 3T3 cytotox 2: NIH/3T3 fibroblast cytotoxicity, confirmation, cytotoxicity control, cell-based, cherry-pick, single point, set 2; shares compounds with T cruzi growth-1; NIH/3T3 viability, CellTiter-Glo ATP luminescence, 90 h; inhibition, % at 24.9 µM; actives 56% (n = 5,600);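 active means mean loss of cell viability signal at or above a set limit, and enough replicates individually reaching it; inconclusive means meets only the mean limit or only the replicate share; inactive means meets neither condition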;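 further: 0% = median of neutral control wells and 100% = median of positive control wells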
# Starred values were filed as active, the others as inactive; ? = inconclusive; · = not tested or not shown. This excerpt belongs to a sample that is enriched for hits.
SMILES,T cruzi growth-1,C diff growth,T cruzi growth-2,T cruzi growth-3,NIH3T3 tox,3T3 cytotox 2
Cc1ccc(S(=O)(=O)N(C)C[C@@H]2Oc3cc(C#CC4CCCC4)ccc3S(=O)(=O)N([C@@H](C)CO)C[C@@H]2C)cc1,125*,21,93,112*,8,40*
COc1ccc(C#Cc2ccc([C@H]3[C@H]4CN(C(=O)Nc5ccc(F)cc5)CCCCN4[C@H]3CO)cc2)cc1,79,26,·,·,·,·
C[C@@H]1CCCCO[C@H](CN(C)C(=O)C2CCCCC2)[C@H](C)CN([C@@H](C)CO)C(=O)c2cc(NC(=O)CCCCCC(=O)Nc3ccccc3N)ccc2O1,102,1,·,·,·,·
O=S(=O)(c1ccccc1F)N1CCCCN2[C@@H](CO)[C@@H](c3ccc(-c4ccncc4)cc3)[C@@H]2C1,?,-7,107*,35,30,27*
CO[C@H]1CN(C)C(=O)c2cc(NC(=O)c3ccc(F)cc3)ccc2OC[C@@H](C)N(C(C)=O)C[C@@H]1C,-5,2,·,·,·,·
COc1ccc(-c2ccc3c(c2)[C@@H]2[C@@H](CCN2C(=O)NC(C)C)[C@H](CO)N3C)cc1,29,4,·,·,·,·
C[C@@H]1CN([C@@H](C)CO)C(=O)c2cc(NC(=O)Nc3ccc(C(F)(F)F)cc3)ccc2O[C@@H](C)CCCCO[C@@H]1CN(C)Cc1ccc2c(c1)OCO2,123*,-10,98*,113*,14,20
COc1ccc(NC(=O)N[C@@H]2CC[C@@H](CCNC(=O)c3ccccc3F)O[C@@H]2CO)cc1,1,0,·,·,·,·
C[C@@H]1CN([C@@H](C)CO)C(=O)c2cc(NS(C)(=O)=O)ccc2O[C@@H](C)CCCCO[C@@H]1CN(C)C(=O)Nc1ccc(C(F)(F)F)cc1,·,2,·,·,·,·
COCC(=O)N(C[C@@H]1N[C@@H](CO)[C@@H]1c1ccc(C2=CCCC2)cc1)C(C)C,-51,15,·,·,·,·
C[C@H]1CCCCO[C@H](CN(C)C(=O)Cc2ccccc2)[C@@H](C)CN([C@@H](C)CO)C(=O)c2cc(NC(=O)Nc3ccc4c(c3)OCO4)ccc2O1,115*,1,112*,5,-15,3
O=C(NCC(F)(F)F)[C@@H]1[C@@H](CO)[C@@H]2Cn3c(cccc3=O)[C@H]1N2CC1CCOCC1,-14,-9,·,·,·,·
CC=Cc1ccc2n(c1=O)C[C@@H]1[C@@H](CO)[C@H](C(=O)NCC3CC3)N(CCC(F)(F)F)[C@H]21 (mixture of isomers),111*,1,-47,3,-10,6
C[C@@H]1CCCCO[C@H](CN(C)C(=O)Nc2ccc(C(F)(F)F)cc2)[C@H](C)CN([C@@H](C)CO)C(=O)c2cc(NS(=O)(=O)c3cccs3)ccc2O1,81,1,·,·,·,·
C[C@@H]1CN([C@@H](C)CO)S(=O)(=O)c2ccc(C#CC3CCCCC3)cc2O[C@@H]1CN(C)C(=O)Cc1ccncc1,40,·,·,·,·,·
C[C@@H]1CN([C@H](C)CO)C(=O)c2cc(NC(=O)Nc3ccc(C(F)(F)F)cc3)ccc2O[C@@H](C)CCCCO[C@@H]1CN(C)C(=O)NC1CCCCC1,80,1,·,·,·,·
COc1ccc(NC(=O)N2CCCCN3[C@H](CO)[C@H](c4ccc(C5=CCCCC5)cc4)[C@@H]3C2)cc1,114*,-17,110*,86,-11,81*
C[C@H](O)C#Cc1ccc([C@@H]2[C@@H](CO)N3CCCCN(S(=O)(=O)c4ccccc4)C[C@@H]23)cc1,24,-4,·,·,·,·
C[C@H]1CN([C@@H](C)CO)C(=O)c2cc(C#CCc3ccccc3)cnc2O[C@@H]1CN(C)CC1CCCC1,109*,-1,103*,?,19,103*
CN(C)CCCNC(=O)C[C@H]1C=C[C@H](NC(=O)Cc2cccnc2)[C@@H](CO)O1,-8,·,·,·,·,·
C[C@@H]1CN([C@H](C)CO)C(=O)c2cc(NC(=O)Nc3ccc4c(c3)OCO4)ccc2O[C@@H](C)CCCCO[C@@H]1CN(C)S(=O)(=O)c1ccccc1,66,4,·,·,·,·
CC(C)NC(=O)Nc1ccc2c(c1)C(=O)N([C@@H](C)CO)C[C@@H](C)[C@@H](CN(C)Cc1ccccc1)OCCCC[C@H](C)O2,103*,-8,39,10,14,9
